Hits are enriched below; roughly 4% of the tested compounds scored in any of these assays.
CF NFkB block: inhibitors of PAF-induced NF-kB signaling, primary screen, cell-based, GFP fluorescence, uHTS; KKLEB NF-kB-GFP reporter, GFP fluorescence overnight; inhibition, % at 5 µM; 360,000 tested, 0.86% active;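 active = at least 50% inhibition at 5 µM, scaled per plate between neutral and stimulator controls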;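 also: PAF is a Pseudomonas aeruginosa culture filtrate used as stimulus; plate controls were PAF-stimulated DMSO wells for no effect and unstimulated DMSO wells for full effect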
TROY NFkB inh: inhibitors of TROY-driven NF-kB signaling, primary screen, Q293 LMP1-TROYcd cells, NF-kB luciferase, uHTS; 360,000 tested, 0.98% active; Q293 LMP1-TROYcd NF-kB luciferase reporter, 4 h; inhibition, % at 10 µM; AID 1347056, 2019;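 active = compounds whose plate-normalised and pattern-corrected inhibition of the luciferase reporter signal at the single screening dose is 50% or more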
TWEAK Fn14 block: inhibitors of TWEAK-Fn14 signaling, primary screen, luciferase reporter cells, uHTS; TWEAK-stimulated Fn14 reporter cells, luciferase luminescence, 8 h; 360,000 tested, 2% active; inhibition, % at 10 µM; in the data active = inhibition above about 50%
HIF-2a inh: HIF-2a reporter inhibitors, primary screen, luminescence, 786-0 RCC cells; 786-0 RCC cells HIF-2a reporter, luciferase luminescence, overnight; inhibition, % at 18.8 µM; 360,000 tested, 0.72% active;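 active = inhibition of the luminescence signal of 40% or more relative to plate controls, in a single-dose primary screen at 18.75 µM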
KKLEB cytotox: cytotoxicity in KKLEB CF airway cells, primary screen, cytotoxicity control for CF NF-kB inhibitor project, cell-based, uHTS, fluorescence assay plates; KKLEB CF airway cells viability, ATPlite luminescence, overnight; active compounds read low; cells stimulated with P. aeruginosa culture filtrate; activity change (cytotoxicity), % at 5 µM; AID 602141, 2011; 360,000 tested, 0.36% active;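 active = corrected activity change at or below -50% at 5 µM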
Peg3 prom inh-1: Peg3 promoter-driven luciferase inhibitors, primary screen, cell-based, HeLa, luciferase luminescence; HeLa PEG-Prom luciferase reporter, overnight; inhibition, % at 20 µM; 360,000 tested, 1.7% active;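 active = inhibition of at least 50% at 20 µM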
Peg3 prom inh-2: Peg3 promoter reporter inhibitors, retest, confirmation, cell-based, HeLa, luciferase reporter, single concentration; shares compounds with Peg3 prom inh-1; HeLa PEG-Prom luciferase reporter, luminescence, overnight; inhibition, % at 20 µM; 1,300 tested, 84% active;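 active = at 20 µM dose, 40% or more inhibition averaged across four replicates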
* = called active by the depositor; . = no result given.

SMILES	CF NFkB block	TROY NFkB inh	TWEAK Fn14 block	HIF-2a inh	KKLEB cytotox	Peg3 prom inh-1	Peg3 prom inh-2
CN(C)CC1CCC/C(=C\c2ccc(OC(=O)c3ccc(Cl)cc3)cc2)C1=O (centres undefined)	-18	-5	17	17	-8	105*	100*
Cc1cc(C)c(S(=O)(=O)Nc2ccc3c(c2)CCC3)c(C)c1	25	19	37	17	-1	51*	41*
Cc1cccc(C)c1-n1nnnc1C1(C)CCC(=O)N1C1CCN(Cc2ccccc2)CC1 (centres undefined)	.	6	17	6	.	.	.
C=CCn1c(COc2ccccc2)nnc1SC(C)C(=O)N/N=C/c1cc(Cl)ccc1O (centres undefined)	3	43	-14	11	-6	60*	71*
COc1cccc(/C=C/C(=O)c2ccc3c(c2)OCO3)c1OC	6	-85	-13	-198	-16	-219	.
C=CC1=CCN(S(=O)C(C)(C)C)[C@H]1CCO (some centres undefined)	-29	-2	-26	3	14	-25	.
CCc1ccc(/C=C2\SC(=S)N(CCCC(=O)NC3=NCCS3)C2=O)cc1	5	77*	92*	83*	-18	72*	71*
COc1ccc(CC(N)c2csc(NC(=O)Nc3ccccc3C(C)(C)C)n2)cc1 (centres undefined)	0	-5	-1	-5	-4	87*	76*
CC(CN1CCCCC1)NC(=O)c1cccs1 (centres undefined)	-23	1	-12	13	2	9	.
COC(=O)c1ccccc1-c1ccc(/C=N/Nc2nc(N3CCCC3)nc(N3CCCC3)n2)o1	-13	20	21	14	6	52*	56*
CN1C/C(=C/c2cccnc2)C(=O)/C(=C/c2cccnc2)C1	57*	8	65*	33	1	87*	2
Cc1ccc(S(=O)(=O)N2CCN(C(=O)COC(=O)C3CCC3)CC2)c(C)c1	7	-14	12	16	-3	1	.
CCC1Nc2ncnc(N3CCOCC3)c2N(Cc2ccc(Cl)cc2)C1=O (centres undefined)	16	-26	18	16	11	15	.
O=C1/C(=C/c2cccc([N+](=O)[O-])c2)CSc2ccc(Cl)cc21	5	-13	-16	-2	-12	-8	.
CCC(NC(=S)NCc1ccc(F)cc1)c1ccc(C)cc1 (centres undefined)	-21	12	5	2	18	19	.
CCCCNC(=O)CSc1nc(Cc2ccccc2)nc2ccccc12	30	13	19	31	0	25	.
Cc1ccc2sc(N(CCCN(C)C)C(=O)c3ccc(S(=O)(=O)N(C)C4CCCCC4)cc3)nc2c1C	36	0	-22	-11	-17	104*	100*
O=C(NC(Cc1ccccc1)C(=O)O)/C(=C/c1ccc(Br)cc1)NC(=O)c1ccc(Br)o1 (centres undefined)	16	-13	-1	11	3	17	.
O=C(Cc1cccc(C(F)(F)F)c1)Nc1ccccc1	-17	-23	2	-13	13	-10	.
O=C(CN1C(=O)c2ccccc2S1(=O)=O)c1ccc(O)c(O)c1	1	29	48	20	1	1	.
CCN1CCN(Cc2c(O)ccc3c2O/C(=C\C=C\c2ccccc2)C3=O)CC1	21	-24	30	92*	-3	108*	77*
CCOC(=O)[C@]12CCC=C1N(Cc1ccco1)C(=O)[C@H](CC(=O)N1CCOCC1)C2	.	-3	22	0	.	.	.
CCOC(=O)c1cc2c(=O)n3ccccc3nc2n(CCOC)c1=NC(=O)c1c(-c2c(F)cccc2Cl)noc1C	-30	4	15	30	-8	53*	30
O=C1/C(=C/c2ccccc2)CCc2ccc(Cl)nc21	-4	21	72*	12	4	76*	11

Assay outcomes deposited in PubChem by Sanford-Burnham Center for Chemical Genomics.
